Z-score data for 35 molecules are collected here from PubChem BioAssay.

Activity calls are given as the source filed them.

A short description of this test: optical density shifts of acrAB sulA E. coli – strain DRC41, OD650, 48 h, E. coli filamentation inducer project, primary screen (AID 1152).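 Further: E. coli MC1000 strain DRC41 lacking acrAB efflux pump and sulA.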 Particulars: higher = more signal, called active from +8 up or from −8 down.
On to `COC(=O)C(CC#Cc1ccc2c(c1)[C@]1(C(=O)N2)[C@H](C(=O)NC[C@H](O)c2ccccc2)[C@H]2C(=O)O[C@H](c3ccccc3)[C@H](c3ccccc3)N2[C@@H]1c1ccccc1OCCO)C(=O)OC`, for which the z-score was 1.52 (inactive).

With `CN(C)CCCNC(=O)[C@@]1(Cc2ccccc2I)c2ccccc2C(=O)N(C2CCCCC2)[C@H]1c1ccc(CO)cc1`, the z-score was -2.04 (inactive).

On to `CN1C(=O)C2C=CC(C(O)c3ccc(-c4ccccc4)s3)N(NC(=O)OC(C)(C)C)C2C1=O` (stereo not given), for which the z-score was -0.898 (inactive).

As to `CCCNC(=O)[C@@]1(Sc2ccc(C)cc2)CC(=O)N(Cc2ccccc2Cl)[C@@H]1c1ccc(CO)cc1I`, the z-score was 0.244 (inactive).

With `CN(C)c1ccc(C(O)C2C=CC3C(=O)N(Cc4ccccc4)C(=O)C3N2n2cnnc2)cc1` (stereo not given), the z-score is 1.3 (inactive).

For `C[C@@H]1ON(c2ccccc2)[C@H](c2ccccc2)[C@H]1C(=O)O`, the z-score was -0.0929 (inactive).

As for `O=C1[C@H]2C=C(I)[C@H](C[C@@H]2c2ccccc2)[C@@]12CO2`, the z-score is -1.76 (inactive).

For the molecule `C=CCC(OC(C)=O)[C@@H]1[C@@H](N(Cc2ccc(-c3cccc(C(F)(F)F)c3)o2)C(=O)c2ccc(-c3ccccc3)cc2)c2cc(OCCCO)ccc2N1C(=O)c1ccc2ccccc2c1` (stereo not given in full), the z-score is -0.251 (inactive).

Consider `O=C(NCc1ccc(F)cc1)[C@H]1C[C@H]2C(=O)N3CCC[C@H]3C(=O)N2[C@H]1c1ccc(O)cc1`, for which the z-score is 1.84 (inactive).

`N#Cc1ccc(NN2C(C(O)C3CC=CCC3)C=CC3C(=O)N(c4ccccc4)C(=O)C32)cc1` (stereo not given): the z-score was -0.411 (inactive).

Consider `CCCNC(=O)[C@@]1(c2ccc([N+](=O)[O-])cc2)CC(=O)N(C(C)C)[C@@H]1c1ccc(CO)cc1`, for which the z-score was -0.169 (inactive).

Turning to `CC(C)N1C(=O)C[C@@](C(=O)NCCN2CCOCC2)(c2ccc([N+](=O)[O-])cc2)[C@H]1c1ccc(CO)cc1`, the z-score was 0.344 (inactive).

On to `C[N+](C)(C)CCCC[C@@H]1NC(=O)[C@H]2C[C@@H](C(=O)NCCCCCNC(=O)CS)[C@@H](c3cccc(OCCO)c3)N2C1=O`, for which the z-score is 0.19 (inactive).

Take `[N-]=[N+]=Nc1ccccc1[C@@H]1OC(c2ccc(OCCCO)cc2)=N[C@]1(Cc1ccccc1)C(=O)NCCN1CCOCC1`: the z-score is 0.146 (inactive).

With `CCOC(=O)C[C@H]1[C@H](OC(=O)c2ccccc2-c2ccccc2)[C@@H](NC(=O)C2CCCCC2)c2cc(OCCCO)ccc2N1C(=O)c1ccc2ccccc2n1`, the z-score was -0.899 (inactive).

On to `NC(=O)N1C(=O)C2C(C1=O)C1C=C(CCCO)C2C(c2ccc(CN3CCCC3)cc2)N1Cc1sc2ccccc2c1Cl` (stereo not given), for which the z-score is -0.711 (inactive).

On to `CC(C)(C)N1CC=CC23O[C@@H]4/C=C\CCCOC(=O)C4[C@H]2C(=O)N(CCCO)[C@@H]3C1=O` (stereo not given in full), for which the z-score was -0.455 (inactive).

Turning to `CC(C)N1C(=O)c2ccccc2[C@](C)(C(=O)NCC(F)(F)F)[C@@H]1c1ccc(CO)cc1`, the z-score is 0.481 (inactive).

On to `COc1ccc(C#Cc2ccc3c(c2)[C@]2(C(=O)N3)[C@H](C(=O)O)[C@H]3C(=O)O[C@H](c4ccccc4)[C@H](c4ccccc4)N3[C@@H]2c2ccccc2OCCO)cc1`, for which the z-score was 0.987 (inactive).

Regarding `CCCCCC1=C2CNC(Cc3ccccc3)(C(=O)OC)C=C2C(C)C1=O` (stereo not given), the z-score was -1.76 (inactive).

As for `CCCCCCc1nc(-c2ccc(-c3ccc(Cl)c(Cl)c3)o2)cc2c1[Si](C(C)C)(C(C)C)OC2`, the z-score is 0.615 (inactive).

Turning to `COC(=O)[C@H](Cc1ccccc1)N1CC2=CCCC=C[C@@H]2[C@H]1[C@H](O)Cc1ccccc1`, the z-score was -0.53 (inactive).

Turning to `COC(=O)[C@@]1(Cc2ccc(F)cc2)[C@H]2c3cc(C(=O)N4CCCC4)n(CCc4ccccn4)c3C[C@H]2CN1C(=O)c1ccccc1`, the z-score was -1.04 (inactive).

As for `O=C1N(CCS(=O)(=O)c2ccccc2)c2ccccc2C[C@]12N=C(c1ccc(OCCCO)cc1)O[C@@H]2c1ccccc1`, the z-score was -0.499 (inactive).

On to `C=CCN1C(=O)[C@]2(O[C@H](CCn3cc([C@H](O)c4ccccc4)nn3)[C@@H]([Si](C)(C)c3ccc(OC)cc3)[C@@H]2C)c2cc(NC(=O)c3ccc(OC)cc3)ccc21`, for which the z-score is 0.294 (inactive).

On to `C=C(COC)C(=O)CC[C@@H](OC(C)=O)c1ccccc1OCCO`, for which the z-score was 0.929 (inactive).

`COC(=O)[C@@]1(Cc2ccc(F)cc2)[C@H]2c3cc(C(=O)N4CCCC4)n(Cc4ccccn4)c3C[C@H]2CN1C(=O)c1ccccc1`: the z-score was -1.9 (inactive).

In the case of `C=CCOC(=O)[C@@H]1[C@H]2C(=O)O[C@H](c3ccccc3)[C@H](c3ccccc3)N2[C@H](c2ccc(OCCOC(=O)[C@H]3C[C@H]4C(=O)NCC(=O)N4[C@H]3c3cccc(OCCO)c3)cc2)[C@@]12C(=O)Nc1ccc(I)cc12`, the z-score was -0.27 (inactive).

Consider `COC(=O)C[C@H]1O[C@@]2(C[C@@H]1[Si](C)(C)C)C(=O)N(C)c1ccccc12`, for which the z-score is 3.12 (inactive).

With `CN(C)CCCC[C@@H]1NC(=O)[C@@H]2C[C@H](C(=O)NCCCCCCNC(=O)CS)[C@H](c3ccc(O)cc3)N2C1=O`, the z-score is -1.05 (inactive).

For `CCOC(=O)C1=CC[C@@H](c2ccc(OC)cc2)N(S(=O)(=O)c2ccc(C)cc2)[C@H]1CC`, the z-score is 0.938 (inactive).

For `C=C(CCCC)/C(=C/C[C@H](OC(=O)c1ccncc1)c1ccc(OCCO)cc1)c1cnc2ccccc2c1`, the z-score was 0.339 (inactive).

With `COC(=O)[C@@]1(Cc2ccc(F)cc2)[C@H]2c3cc(C(=O)N4CCCC4)n(Cc4cc(F)cc5c4OCOC5)c3C[C@H]2CN1C(=O)c1ccccc1`, the z-score was -2.25 (inactive).

Consider `C=C(CCCC)C(=O)CC[C@H](OC(=O)c1ccccc1-c1ccccc1C(=O)O)c1ccc(OCCO)cc1`, for which the z-score was 0.418 (inactive).

`C[N+](C)(C)CCCCNC(=O)[C@H]1C[C@H]2C(=O)N[C@@H](Cc3ccccc3)C(=O)N2[C@H]1c1cccc(OCCO)c1`: the z-score is 0.0946 (inactive).
